36 compounds from PubChem BioAssay can be followed below.

SMILES strings stand for the structures.

For the first test, the target named is Torsin-1A (Homo sapiens) (UniProt O14656). Kind of test: torsin A mutant lysate binding on microarrays – cell lysate, small-molecule microarray, COS7 lysate, 635/667 nm fluorescence, primary screen (AID 1150).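 Further: score pools 667 nm emission and signal to noise measuring lysate protein binding.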 Conditions: COS7 hTOR1A mutant lysate, 635 nm fluorescence, higher = more signal.
Sequence of Torsin-1A (Homo sapiens) (O14656 whole entry, looked up): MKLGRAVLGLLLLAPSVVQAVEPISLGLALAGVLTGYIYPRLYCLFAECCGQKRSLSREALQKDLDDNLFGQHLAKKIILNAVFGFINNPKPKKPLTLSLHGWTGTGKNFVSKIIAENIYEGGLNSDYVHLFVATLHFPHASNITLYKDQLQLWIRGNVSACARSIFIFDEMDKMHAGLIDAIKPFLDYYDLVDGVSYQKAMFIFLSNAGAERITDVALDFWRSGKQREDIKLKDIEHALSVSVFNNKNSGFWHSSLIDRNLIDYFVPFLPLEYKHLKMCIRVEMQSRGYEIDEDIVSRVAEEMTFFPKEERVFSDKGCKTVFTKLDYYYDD
In turn, `CCOC(=O)NN=C1C[C@@H](O)[C@@H](O)[C@@H]2[C@@H]3C(=O)N(CC)C(=O)[C@@H]3CC[C@@H]12` had a composite z-score of -0.0727.

In turn, `CC(C)NC(=O)[C@@]1(c2ccc([N+](=O)[O-])cc2)CC(=O)N(CC23CC4CC(CC(C4)C2)C3)[C@@H]1c1ccc(CO)cc1I` showed a composite z-score of 0.369.

Compound `COC(=O)C1(C)C=C2C(=C(c3ccccc3)C(=O)C2C)CN1` (stereo not drawn) registered a composite z-score of -0.367.

On to `O=C1[C@H]2[C@H]3[C@H](O)[C@H](O)CC(=NO[C@@H]4O[C@H](CO)[C@@H](O)[C@H](O)[C@H]4O)[C@@H]3CC[C@H]2C(=O)N1Cc1ccccc1`, for which the composite z-score was 0.409.

In turn, `CCOC(=O)CCN1C(=O)[C@H]2[C@H]3[C@H](O)C=CC(=O)[C@@H]3CC[C@H]2C1=O` displayed a composite z-score of -0.364.

With `Cc1cc2c(nc1C)CCCN2CC(C)ON=C1[C@H]2CCn3c(=O)n(-c4ccccc4)c(=O)n3[C@H]2[C@H](O)[C@@H]2O[C@H]12` (stereo partly drawn), the composite z-score is 0.246.

`CCCCc1nc2c(c3c1C[C@H](C)OC3)CN(CCC(C)C)CC2` displayed a composite z-score of 0.622.

The subject of the next test is Sonic hedgehog protein (Shh). As to the kind of experiment: Sonic hedgehog microarray binding compounds – biochemical, small-molecule microarray, 635/667 nm fluorescence, primary screen (AID 1151).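 Further: Shh protein binding to compounds spotted on small-molecule microarray slides; score combines spot fluorescence intensity with signal-to-noise across triplicate slides.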 To be noted: 635 nm fluorescence, higher = more signal.
On to `CC(=O)OC[C@H]1O[C@@H](ON=C[C@@H](C)[C@H](OCc2ccccc2)C(C)C)[C@H](OC(C)=O)[C@@H](OC(C)=O)[C@@H]1OC(C)=O`, for which the composite z-score was -0.925.

For the compound `CN1C(=O)C2C=CC(C(O)C(c3ccccc3)c3ccccc3)N(NC(=O)OC(C)(C)C)C2C1=O` (stereo not drawn), the composite z-score was -0.587.

`COC(=O)C1=C(C)N(Cc2ccccc2)[C@]23O[C@](C(=O)OC)(C(=O)N2[C@@H]1c1ccccc1)[C@H]1CCOC(=O)[C@H]13` had a composite z-score of 1.05.

In the case of `C=C(CCCC)C(=O)CC[C@@H](OC(C)=O)c1cccc(OCCO)c1`, the composite z-score amounted to 1.56.

The compound `CO[C@@H]1COC(=O)CC=C[C@@H](C)[C@@H]2C=C[C@@H](O)[C@@H](COC(=O)CC=C[C@H]1C)O2` yielded a composite z-score of 2.18.

As to `COC(=O)[C@@]1(Cc2ccccc2)[C@H]2c3cc(C(=O)N4CCCC4)n(Cc4ccccn4)c3C[C@H]2CN1C(=O)c1ccccc1`, the composite z-score is -0.369.

`CCOC(=O)NN=C1C[C@@H](O)[C@@H](O)[C@@H]2[C@@H]3C(=O)N(C(C)(C)C)C(=O)[C@@H]3CC[C@@H]12` displayed a composite z-score of -0.36.

`C=CCN1C(=O)[C@]2(O[C@H](CCn3cc(CCO)nn3)[C@@H]([Si](C)(C)c3ccc(OC)cc3)[C@@H]2C)c2cc(N3CCOC3=O)ccc21` gave a composite z-score of 0.6.

Compound `CCOc1ccc(N2C(=O)/C(=C/C=C/c3ccccc3OC)S(=O)(=O)C2c2cccc([N+](=O)[O-])c2)cc1` (stereo not drawn) displayed a composite z-score of 0.37.

In turn, `O[C@@H](Cc1ccccc1)[C@H]1C2C=CCCC(c3ccccc3)=C2CN1Cc1cccc(Cl)c1` (stereo partly drawn) registered a composite z-score of 0.733.

Regarding `CO[C@H]1O[C@H](CO)[C@@H](OC(=O)Nc2ccc(C#N)cc2)[C@H](OC(=O)c2cc3ccccc3[nH]2)[C@H]1OC(=O)c1cc2ccccc2[nH]1`, the composite z-score is 0.746.

In the case of `Cc1ccc(S(=O)(=O)N[C@@H]2COC(=O)[C@H](C)COC(=O)CC=C[C@H]2C)cc1`, the composite z-score was determined as 1.91.

In turn, `C=CC[C@@H]1C=C[C@H](ON=C2c3cc(OC)ccc3O[C@H](c3cccc(OC)c3)[C@H]2O)[C@@H](CO)O1` registered a composite z-score of 0.723.

Compound `C=CCC(OC(C)=O)[C@@H]1[C@@H](N(Cc2cc3ccccc3o2)C(=O)Cc2ccc(F)cc2)c2cc(OCCCO)ccc2N1C(=O)Cc1ccc(OC)cc1` (stereo partly drawn) displayed a composite z-score of 0.603.

Turning to `CCOC(=O)[C@H](CC(C)C)NC(=O)CCC1CC(OC(=O)NCCc2ccc(F)cc2)CC2(CCCC(COC(=O)NCc3ccccc3)O2)O1` (stereo partly drawn), the composite z-score stood at 1.86.

The compound `O=C1[C@H]2[C@H]3[C@H](O)[C@H](O)CC(=NOC[C@@H](O)COCc4ccco4)[C@H]3CC[C@H]2C(=O)N1Cc1ccc2c(c1)OCO2` displayed a composite z-score of 2.03.

On to `CC(CCC(=O)OC[C@H]1O[C@H](C#Cc2ccccc2)C=C[C@@H]1Oc1ccc(C)cc1)=NOC[C@@H](O)[C@H]1O[C@@H]2OC(C)(C)O[C@@H]2[C@H]1O`, for which the composite z-score is -0.108.

`CC(C)(C)N1CC=CC23O[C@@H]4C=CCCOC(=O)C4[C@H]2C(=O)N(CCCCCO)[C@@H]3C1=O` (stereo partly drawn) showed a composite z-score of 0.992.

Consider `CCc1cc2c(nc1CC)CCN(CCC(C)=NO[C@@H](C)c1cc(-c3c(C)cc(C)cc3C)no1)C2`, for which the composite z-score came out at 0.134.

With `CC(C)CON=C1C[C@@H](O)[C@@H](O)[C@@H]2[C@@H]3C(=O)N(Cc4ccccc4)C(=O)[C@@H]3CC[C@@H]12`, the composite z-score worked out at 0.305.

`COCCCNC(=O)[C@@]1(C)c2ccccc2C(=O)N(Cc2ccc(OC(F)(F)F)cc2)[C@H]1c1ccc(CO)cc1` showed a composite z-score of -0.32.

`O=C1C2=CC[C@H]3C(=O)N(Cc4ccc5c(c4)OCO5)C(=O)[C@H]3[C@H]2[C@H](O)[C@@H]2O[C@H]12` came in with a composite z-score of 0.495.

The compound `COc1ccc(O[C@H]2C=C[C@@H](c3ccccc3)O[C@@H]2COC(=O)CCC(C)=NOC(C)CN2CCCCc3nc(C)c(C)cc32)cc1` (stereo partly drawn) gave a composite z-score of -0.0679.

`CC(CCN1CCCCc2nc(C)c(C)cc21)=NOC(C)CN1CCCCc2nc(C)c(C)cc21` (stereo not drawn) returned a composite z-score of 1.69.

`O=C1[C@H]2[C@H]3[C@H](O)[C@H](O)CC(=NOCc4ccccc4)[C@@H]3CC[C@H]2C(=O)N1C1CCCCC1` came in with a composite z-score of -0.317.

Turning to `COc1ccc([Si](C)(C)[C@@H]2[C@@H](CCO)O[C@]3(C(=O)N(Cc4ccc(NC(C)=O)cc4)c4ccccc43)[C@H]2C)cc1`, the composite z-score is 1.35.

For `Cc1cc2c(c(=O)o1)[C@H](O)[C@H]1O[C@H]1C2=O`, the composite z-score was found to be 1.5.

`O=C1[C@H]2[C@H]3[C@H](O)[C@H](O)CC(=NOC[C@@H](O)COCc4ccco4)[C@H]3CC[C@H]2C(=O)N1C1CCCCC1` gave a composite z-score of 1.54.

In turn, `[N-]=[N+]=Nc1ccccc1C[C@@]1(C(N)=O)N=C(c2ccc(OCCCO)cc2)O[C@@H]1c1ccccc1` returned a composite z-score of -0.714.

`CCOC(=O)NN=C1C[C@@H](O)[C@@H](O)[C@@H]2[C@@H]3C(=O)N(CC)C(=O)[C@@H]3CC[C@@H]12`: the composite z-score amounted to 0.784.

Consider `CC(C)NC(=O)[C@@]1(c2ccc([N+](=O)[O-])cc2)CC(=O)N(CC23CC4CC(CC(C4)C2)C3)[C@@H]1c1ccc(CO)cc1I`, for which the composite z-score was 0.746.

`COC(=O)C1(C)C=C2C(=C(c3ccccc3)C(=O)C2C)CN1` (stereo not drawn) came in with a composite z-score of -0.593.

`O=C1[C@H]2[C@H]3[C@H](O)[C@H](O)CC(=NO[C@@H]4O[C@H](CO)[C@@H](O)[C@H](O)[C@H]4O)[C@@H]3CC[C@H]2C(=O)N1Cc1ccccc1` displayed a composite z-score of -0.37.

`CCOC(=O)CCN1C(=O)[C@H]2[C@H]3[C@H](O)C=CC(=O)[C@@H]3CC[C@H]2C1=O` gave a composite z-score of 0.425.

`Cc1cc2c(nc1C)CCCN2CC(C)ON=C1[C@H]2CCn3c(=O)n(-c4ccccc4)c(=O)n3[C@H]2[C@H](O)[C@@H]2O[C@H]12` (stereo partly drawn) came in with a composite z-score of 1.03.

Consider `CCCCc1nc2c(c3c1C[C@H](C)OC3)CN(CCC(C)C)CC2`, for which the composite z-score was 0.992.
